In PubChem BioAssay (NCATS):
Results filed as inconclusive are left out. Activity calls are given as the source filed them. Calls come from the whole dose curve; as a rule, active = well fitted curve in the direction sought with a large enough effect; inconclusive = small, poorly fitted or top-dose-only effect, or another doubt; inactive = no such curve, though single readings can be large; an effect the other way counts as inactive or inconclusive.

What was measured:
[1] = qHTS of pediatric cancer cell lines to identify multiple opportunities for drug repurposing: Confirmatory screen for NB1643 cells (AID 1347109); note: nearly all actives have a fitted effect of over 45% in size; note: potency is the fitted concentration of half-maximal effect
Procedure, shortened: (§1)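 Cells (500-1,000/well) rested 5 h, then received compounds for 48 h; metabolically active cells were measured by CellTiter-Glo luminescence. Final concentrations spanned up to 46 µM (MIPE, 11-point) or 0.59 nM-46 µM (NPC, 8-point) in primary screens, 11-point in follow-ups.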

[2] = qHTS of pediatric cancer cell lines to identify multiple opportunities for drug repurposing: Confirmatory screen for BT-12 cells (AID 1347112);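 note: viability read after 48 h of compound exposure; nearly all actives have a fitted effect of over 55% in size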
Procedure, shortened: as §1

[3] = qHTS of pediatric cancer cell lines to identify multiple opportunities for drug repurposing: Confirmatory screen for LAN-5 cells (AID 1347113); note: nearly all actives have a fitted effect of over 65% in size
Procedure, shortened: as §1

[4] = qHTS of pediatric cancer cell lines to identify multiple opportunities for drug repurposing: Confirmatory screen for NB-EBc1 cells (AID 1347115);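 note: cells exposed to compound for 48 h before the viability read; nearly all actives have a fitted effect of over 45% in size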
Procedure, shortened: as §1

[5] = qHTS of pediatric cancer cell lines to identify multiple opportunities for drug repurposing: Confirmatory screen for BT-37 cells (AID 1347117); note: nearly all actives have a fitted effect of over 55% in size; note: potency is the fitted concentration of half-maximal effect
Procedure, shortened: as §1

[6] = qHTS of pediatric cancer cell lines to identify multiple opportunities for drug repurposing: Confirmatory screen for TC32 cells (AID 1347118);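 note: potency is the fitted concentration of half-maximal effect; cells exposed to compound for 48 h before the read; nearly all actives have a fitted effect of over 65% in size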
Procedure, shortened: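 qHTS, TC32, 48 h drug treatment, CellTiter-Glo luminescence as a proxy for metabolically active cells; primary top concentration 46 µM (MIPE 11-pt, NPC 8-pt); confirmatory 11-pt.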

[7] = qHTS of pediatric cancer cell lines to identify multiple opportunities for drug repurposing: Confirmatory screen for MG 63 (6-TG R) cells (AID 1347119); note: nearly all actives have a fitted effect of over 55% in size
Procedure, shortened: as §1

[8] = qHTS of pediatric cancer cell lines to identify multiple opportunities for drug repurposing: Confirmatory screen for control Hh wild type fibroblast cells (AID 1347121); note: nearly all actives have a fitted effect of over 70% in size
Procedure, shortened: as §1

[9] = qHTS of pediatric cancer cell lines to identify multiple opportunities for drug repurposing: Confirmatory screen for RD cells (AID 1347124);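 note: cells exposed to compound for 48 h before viability readout; nearly all actives have a fitted effect of over 65% in size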; note: potency is the fitted concentration of half-maximal effect
Procedure, shortened: as §1

[10] = qHTS of pediatric cancer cell lines to identify multiple opportunities for drug repurposing: Confirmatory screen for Rh18 cells (AID 1347125); note: nearly all actives have a fitted effect of over 55% in size; note: potency is the fitted concentration of half-maximal effect
Procedure, shortened: as §1

[11] = qHTS of pediatric cancer cell lines to identify multiple opportunities for drug repurposing: Confirmatory screen for Rh30 cells (AID 1347126); note: nearly all actives have a fitted effect of over 55% in size
Procedure, shortened: as §1

[12] = qHTS of pediatric cancer cell lines to identify multiple opportunities for drug repurposing: Confirmatory screen for OHS-50 cells (AID 1347128); note: potency is the fitted concentration of half-maximal effect
Procedure, shortened: as §1

[13] = qHTS of pediatric cancer cell lines to identify multiple opportunities for drug repurposing: Confirmatory screen for SJ-GBM2 cells (AID 1347116); note: nearly all actives have a fitted effect of over 60% in size; note: potency is the fitted concentration of half-maximal effect
Procedure, shortened: (§2)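 Viability measured as metabolically active cells via CellTiter-Glo luminescence following 48 hours of compound exposure, 11-point dilutions in confirmatory testing. 500-1,000 cells/well plated 5 hours before dosing; controls were DMSO and 2.3 µM bortezomib.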

[14] = qHTS of pediatric cancer cell lines to identify multiple opportunities for drug repurposing: Confirmatory screen for SK-N-SH cells (AID 1347129);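 note: cells exposed to compound for 48 h before viability read; nearly all actives have a fitted effect of over 60% in size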; note: potency is the fitted concentration of half-maximal effect
Procedure, shortened: as §1

[15] = qHTS of pediatric cancer cell lines to identify multiple opportunities for drug repurposing: Confirmatory screen for A673 cells (AID 1347110);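 note: potency is the fitted concentration of half-maximal effect; cells exposed to compound for 48 h before the viability read; nearly all actives have a fitted effect of over 65% in size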
Procedure, shortened: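 Cells plated at 500-1,000/well were treated five hours later with multi-point dilutions up to 46 µM final. After two days, CellTiter-Glo was added and luminescence read.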

[16] = qHTS of pediatric cancer cell lines to identify multiple opportunities for drug repurposing: Confirmatory screen for SK-N-MC cells (AID 1347111);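 note: cells exposed to compound for 48 h before the readout; nearly all actives have a fitted effect of over 70% in size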; note: potency is the fitted concentration of half-maximal effect
Procedure, shortened: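 Seed 500-1,000 cells/well; rest 5 h at 37 degrees C. Pin-transfer compounds, 11-point titration. Incubate 48 h. Add CellTiter-Glo, 15 min RT, read luminescence.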

[17] = qHTS of pediatric cancer cell lines to identify multiple opportunities for drug repurposing: Confirmatory screen for DAOY cells (AID 1347114); note: nearly all actives have a fitted effect of over 65% in size; note: potency is the fitted concentration of half-maximal effect
Procedure, shortened: as §2

[18] = qHTS of pediatric cancer cell lines to identify multiple opportunities for drug repurposing: Confirmatory screen for U-2 OS cells (AID 1347122); note: nearly all actives have a fitted effect of over 65% in size; note: potency is the fitted concentration of half-maximal effect
Procedure, shortened: as §1

[19] = qHTS of pediatric cancer cell lines to identify multiple opportunities for drug repurposing: Confirmatory screen for Rh41 cells (AID 1347123);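 note: 48 h compound exposure; nearly all actives have a fitted effect of over 60% in size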; note: potency is the fitted concentration of half-maximal effect
Procedure, shortened: as §1

[20] = qHTS of pediatric cancer cell lines to identify multiple opportunities for drug repurposing: Confirmatory screen for Saos-2 cells (AID 1347127); note: potency is the fitted concentration of half-maximal effect; nearly all actives have a fitted effect of over 60% in size
Procedure, shortened: as §1

Measured: Potency

COc1cc(CNC(=O)CCCCC=CC(C)C)ccc1O
active: [6] 3.29 µM
inactive: [1] | [2] | [3] | [4] | [5] | [7] | [8] | [9] | [10] | [11] | [12]

CCCCn1c(=O)n(Cc2ccccc2F)c(=O)c2[nH]c(Cc3ccc(NC(C)=O)cc3)nc21
inactive: [1] | [2] | [3] | [4] | [5] | [8] | [10] | [12] | [14]
active: [13] 11.7 µM

CC(C)n1c(C=C[C@H](O)C[C@H](O)CC(=O)O)c(-c2ccc(F)cc2)c2ccccc21
active: [15] 4.65 µM | [16] 23.3 µM | [17] 3.69 µM | [13] 13.1 µM | [5] 14.7 µM | [6] 16.5 µM | [18] 3.69 µM | [19] 20.8 µM | [9] 10.4 µM | [10] 8.27 µM | [12] 10.4 µM | [14] 4.18 µM
inactive: [3]

CCC(=O)OCC(=O)[C@@]1(OC(=O)CC)[C@@H](C)C[C@@H]2[C@H]3CCC4=CC(=O)C=C[C@]4(C)[C@@]3(F)[C@@H](O)C[C@@]21C
inactive: [1] | [16] | [2] | [3] | [13] | [5] | [8] | [18] | [9] | [10] | [11] | [12]
active: [19] 14.7 µM | [14] 20.9 µM

CO[C@H]1/C=C\O[C@@]2(C)Oc3c(C)c(O)c4c(O)c(c(C=NN5CCN(C6CCCC6)CC5)c(O)c4c3C2=O)NC(=O)C(C)=CC=C[C@H](C)[C@H](O)[C@@H](C)[C@@H](O)[C@@H](C)[C@H](OC(C)=O)[C@H]1C
inactive: [3] | [13] | [7] | [8] | [18] | [9] | [10] | [14]
active: [1] 23.3 µM | [16] 20.8 µM | [5] 26.1 µM | [6] 20.8 µM | [19] 20.8 µM | [20] 20.8 µM

CC(C)CN(C[C@H](O)[C@H](Cc1ccccc1)NC(=O)O[C@H]1CCOC1)S(=O)(=O)c1ccc(N)cc1
inactive: [1] | [2] | [3] | [17] | [13] | [5] | [8] | [18] | [19] | [9] | [10] | [11] | [12] | [14]
